Pf growth 48h – inhibits P. falciparum growth in the first generation, 48 h | P. falciparum luciferase growth in erythrocytes, 48 h | Potency, µM (series often up to 28.7 µM), hits mostly inhibitors | 310,000 compounds, 5.9% hits | AID 504832
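Luciferase-expressing P. falciparum in infected erythrocytes (2% hematocrit, 0.1% parasitemia final) in RPMI 1640/0.5% Albumax were exposed to compound for 48 hours at 37 C, 5% CO2; growth read as luminescence.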
Shiga toxin inh – blocks Shiga toxin action in Vero cells | Vero cells, Shiga toxin protein synthesis inhibition reporter | inhibition, % at 38.7 µM | 290,000 compounds, 9.2% hits; in the data active = inhibition mostly above about 28%, no sharp cut-off; inactive = mostly below about 43%
Pf growth 96h – P. falciparum growth inhibition at 96 hours. P. falciparum luciferase reporter growth, 96 h. 320,000 compounds, 6.9% hits. Potency, µM (top dose mostly 28.7 µM), most hits filed as inhibitors. AID 504834
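Infected RBCs, 2% Hct / 0.05% parasitemia final; luciferase-reporter P. falciparum; cpd 96 h, 37 C, 5% CO2; luciferase detection reagent; luminescence.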
Cycloheximide cs – counter-screen for Shiga toxin inhibitors: cycloheximide protein synthesis inhibition; cell reporter, cycloheximide protein synthesis inhibition counterscreen; max response, %; 300,000 compounds, 12% hits; in the data active = max response mostly above about 13%, no sharp cut-off; inactive = mostly below about 14%; note: read at 38.3 µM for the half of the compounds with a filed dose
Large screens that a line does not name were inactive. A selection: hits, their analogues and other compounds. The true share with any hit is near 21%. Unless noted, calls come from the whole dose curve; as a rule, active = well fitted inhibition curve with a large enough effect; inconclusive = small, poorly fitted or top-dose-only effect, or another doubt; inactive = no such curve, though single readings can be large or run the other way.

COC(=O)c1[nH]c2ccccc2c1NC(=O)CN1CCN(C/C=C/c2ccccc2)CC1	none (no result: Pf growth 48h)
CCc1ccc(C(=O)COC(=O)C(CCSC)NC(=O)c2ccccc2)cc1 (stereo not drawn)	Shiga toxin inh active, Cycloheximide cs 22.2
Cc1cc(/C=C2\SC(=O)N(C)C2=O)c(C)n1-c1ccc(S(N)(=O)=O)cc1	Cycloheximide cs 22.3
O=C(Nc1cccc(-n2cnnn2)c1)C1CCCN(Cc2cccc(C(F)(F)F)c2)C1 (stereo not drawn)	Pf growth 48h 15µM
COc1ccc(C(c2sc3nc(C)nn3c2O)N2CCN(Cc3ccccc3)CC2)cc1OC (stereo not drawn)	Pf growth 48h inconclusive, Pf growth 96h 0.83µM
CC(C)c1ccccc1NC(=O)c1cccnc1	none
COc1ccc(OCc2cc(C(=O)N3CCSCC3)no2)c(Cl)c1	Shiga toxin inh 143.4, Pf growth 96h inconclusive, Cycloheximide cs 67.3
O=C(Nc1ccc(CSc2ccccc2)cc1)c1ccco1	Shiga toxin inh 96, Cycloheximide cs 46
COc1cc(CNC(=O)C2CCCC2)cc(OC)c1OC	none
COc1ccccc1NC(=O)CC(=O)c1ccccc1	Shiga toxin inh 55.3
CCOc1ccc(NC(=O)C2CCCN(S(=O)(=O)c3cnc[nH]3)C2)cc1 (stereo not drawn)	none
CCN(CC)CCNC(=O)c1ccc(NC(=O)C2CC(=O)N(c3ccc4c(c3)OCCO4)C2)cc1 (stereo not drawn)	Pf growth 48h inconclusive (no result: Shiga toxin inh, Cycloheximide cs)
O=C(CSc1nnc2c(n1)[nH]c1ccc(F)cc12)Nc1ccccc1F	none
O=C(Nc1cc(Cl)ccn1)C1(c2ccccc2)CC1(Cl)Cl (stereo not drawn)	Pf growth 96h inconclusive
Cc1c(CCC(=O)O)c(=O)oc2cc(OCc3ccccc3F)ccc12	none (no result: Pf growth 48h)
CC1Oc2ccccc2C(=O)N(CC(=O)c2ccc3c(c2)OCCO3)C1=O (stereo not drawn)	Shiga toxin inh 71.9, Cycloheximide cs 30.4
COc1ccccc1CNc1ccc(Br)cn1	Shiga toxin inh 99.0, Pf growth 96h inconclusive, Cycloheximide cs 50.3
NC(=O)c1cccc([N+](=O)[O-])c1	none (no result: Shiga toxin inh, Cycloheximide cs)
O=C1N=C(N2CCN(c3ccccc3)CC2)S/C1=C/c1ccco1	Pf growth 48h inconclusive, Pf growth 96h inconclusive
CCCn1nnnc1NCc1cccc(OC)c1	none
c1ccc(-c2nc(NCC3CCCO3)c3oc4ccccc4c3n2)cc1 (stereo not drawn)	Pf growth 96h 15µM (no result: Pf growth 48h)
O=C(CSc1nc(N2CCOCC2)nc(N2CCOCC2)n1)Nc1cccc(C(F)(F)F)c1	Pf growth 96h 2.08µM
O=C(NNC(=O)C1CCN(c2ncccn2)CC1)c1ccncc1	none
COc1cccc(OCc2cc(C(=O)N3CCC(c4ccncc4)CC3)no2)c1	none
CCCCn1c(CN(C)Cc2ccccc2)nc2c1c(=O)n(C)c(=O)n2C	Pf growth 48h 13µM
COCCN(Cc1cn[nH]c1-c1ccc2cc(OC)ccc2c1)C(C)C	Pf growth 96h 11.7µM
CCOC(=O)c1[nH]c(C)c(C(=O)Nc2ccc3c(c2)OCCO3)c1C	Pf growth 48h inconclusive, Shiga toxin inh 52, Cycloheximide cs 48
COc1ccc(CCNC(=O)[C@@H](NC(=O)N2CC(=O)Nc3ccccc32)C(C)C)cc1OC	Pf growth 96h 12µM
O=C(NC(=S)NC1CCCCC1)c1ccc(F)cc1	Shiga toxin inh 117, Cycloheximide cs 48
COCCn1c(=O)[nH]c(=O)c2cc(C(=O)c3cc(Cl)ccc3O)cnc21	Pf growth 48h 9.28µM, Pf growth 96h inconclusive
Cc1cccc(NC(=S)NC(C)C(c2ccccc2)N2CCN(C)CC2)c1C (stereo not drawn)	Pf growth 48h inconclusive
O=C(O)COc1ccc(/C=N/NC(=O)c2cccc3ccccc23)cc1	Pf growth 48h inconclusive
CCN(CC(=O)Nc1ccc(NC(C)=O)cc1)C(=O)/C=C/c1ccc(C)o1	none (no result: Shiga toxin inh, Cycloheximide cs)
CCCc1cc(C(=O)NNC(=S)Nc2cccc(C)c2)cs1	Shiga toxin inh 40, Cycloheximide cs 31
CC(=O)N1CCN(C(=O)c2cccc(S(=O)(=O)N3CCOCC3)c2)CC1	none (no result: Shiga toxin inh, Cycloheximide cs)
COc1ccc(CC(=O)c2ccc(OC)c(OC)c2C)cc1OC	Pf growth 48h inconclusive, Shiga toxin inh 56, Pf growth 96h 10µM, Cycloheximide cs 23
COc1ccccc1-c1ccc(=O)n(CC(=O)NCc2cccs2)n1	Shiga toxin inh 40
Cc1ccccc1COC(=O)CCC1=NS(=O)(=O)c2ccccc2N1	Pf growth 96h 11.7µM
Cc1nn(C)c(C)c1NC(=O)COc1ccc(Cl)cc1Br	Pf growth 96h inconclusive (no result: Shiga toxin inh, Cycloheximide cs)
CCOc1cc2nc(-c3ccc(OC)c(OC)c3)nc(NCCCN3CCOCC3)c2cc1OC	Pf growth 96h 0.074µM (no result: Pf growth 48h)
C=CCn1c(SCC(=O)Nc2cccc3ccccc23)nnc1-c1cnccn1	Pf growth 48h inconclusive, Pf growth 96h inconclusive
O=C(O)c1ccccc1-c1ccc(/C=C2\SC(=O)N(c3ccccc3)C2=O)o1	Pf growth 96h inconclusive, Cycloheximide cs 15 (no result: Shiga toxin inh)
O=C(Nc1ccccc1)c1ccc2snnc2c1	Shiga toxin inh 67.4, Cycloheximide cs 25.0
C/C=C(/C)C(=O)Nc1cccc(C2=NOC3(C2)C[C@H](C(N)=O)N(C(=O)Cc2ccc([N+](=O)[O-])cc2)C3)c1 (stereo partly drawn)	Pf growth 48h 12µM, Pf growth 96h inconclusive
COc1ccc(CC(=O)N2CCN(c3ccccc3OC)CC2)cc1	none (no result: Pf growth 48h)
COc1nc(-c2ccc(C)cc2)ccc1-c1noc(-c2ccco2)n1	Shiga toxin inh 69.7, Cycloheximide cs 27.6

Screening data (PubChem)
